In this experiment the target is Torsin-1A (Homo sapiens) (UniProt O14656). Kind of experiment: small-molecule binders of mutant TOR1A in lysate, primary screen, cell lysate, small-molecule microarray, COS7 lysate, 635/667 nm fluorescence (AID 1150).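 Further: score pools 667 nm emission and signal to noise measuring lysate protein binding.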 Conditions: COS7 hTOR1A mutant lysate, 635 nm fluorescence, higher = more signal.
Torsin-1A (Homo sapiens), sequence (O14656 whole entry, looked up): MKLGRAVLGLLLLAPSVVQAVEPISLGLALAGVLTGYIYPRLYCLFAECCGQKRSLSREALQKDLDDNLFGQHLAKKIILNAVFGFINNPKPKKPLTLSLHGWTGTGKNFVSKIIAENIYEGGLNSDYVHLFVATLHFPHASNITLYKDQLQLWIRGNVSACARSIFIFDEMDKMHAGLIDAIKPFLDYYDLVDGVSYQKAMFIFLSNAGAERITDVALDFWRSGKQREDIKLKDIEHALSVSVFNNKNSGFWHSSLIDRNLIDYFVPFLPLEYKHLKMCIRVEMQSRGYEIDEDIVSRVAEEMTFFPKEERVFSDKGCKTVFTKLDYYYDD
Compound `CO[C@H]1O[C@H](CO)[C@@H](OC(=O)Nc2ccccc2)[C@@H]2OC(=O)[C@H](Cc3ccccc3)C/C=C/C[C@@H](Cc3ccccc3)C(=O)O[C@@H]12` came in with a composite z-score of 0.348.

As for `CCCCC(=C=CC[C@@H](O)c1ccc(OCCO)cc1)C[C@@H](O)c1ccccn1`, the composite z-score worked out at 0.51.

Compound `C=CCC(OC(C)=O)[C@@H]1[C@@H](N(Cc2cccc3ccccc23)C(=O)c2ccc(-c3ccccc3)cc2)c2cc(OCCCO)ccc2N1C(=O)c1ccc2ccccc2n1` (some centres not stated) returned a composite z-score of 0.309.

In the case of `COCCOC(=O)N1C(=O)[C@@]2(c3cc(C#CC4(O)CCCCCC4)ccc31)[C@H](c1ccc(OCCO)cc1)N1[C@H](c3ccccc3)[C@H](c3ccccc3)OC(=O)[C@H]1[C@@H]2C(N)=O`, the composite z-score stood at 0.861.

The compound `COc1ccc([Si](C)(C)[C@H]2[C@H](CCO)O[C@@]3(C(=O)N(Cc4ccc(N5CCOC5=O)cc4)c4ccccc43)[C@@H]2C)cc1` registered a composite z-score of 0.0362.

`Cc1c(-c2ccc(-c3ccc(Cl)c(Cl)c3)o2)nc(-c2ccccc2)c2c1CO[Si]2(C(C)C)C(C)C`: the composite z-score was -0.474.

As to `O=C1OCCC=C[C@H]2OC34C=CCN(CCN5CCOCC5)C(=O)[C@H]3N(CCCO)C(=O)[C@@H]4C12` (some centres not stated), the composite z-score is -1.33.

Compound `COC(=O)[C@@]1(Cc2ccc(F)cc2)[C@H]2c3cc(C(=O)N(C)C)n(CCO)c3C[C@H]2CN1C(=O)c1ccccc1` displayed a composite z-score of 0.297.

For `CC(C)C[C@H]1NC(=O)[C@@H](C)NC(=O)[C@@]23C(=O)N[C@@H](Cc4ccccc4)C2[C@H](C)[C@@]2(C)O[C@H]2C3/C=C/C/C=C\CNC1=O` (some centres not stated), the composite z-score is -0.145.

`N#Cc1ccc(C(O)C2C=CC3C(=O)N(c4ccccc4)C(=O)C3N2Nc2ccc([N+](=O)[O-])cc2)cc1` (configuration not stated): the composite z-score was found to be 0.212.

`CN(C)CCCC[C@@H]1NC(=O)[C@@H]2C[C@H](C(=O)NCc3ccc(F)cc3)[C@H](c3ccc(O)cc3)N2C1=O` had a composite z-score of 0.249.

`CC(=O)c1ccc(C(O)C2C=CC3C(=O)N(C)C(=O)C3N2NC(=O)OC(C)(C)C)cc1` (configuration not stated) gave a composite z-score of 0.548.

The compound `CO[C@H]1O[C@H](CO)[C@@H](OC(=O)Nc2ccc3c(c2)OCO3)[C@@H]2OC(=O)[C@@H](Cc3ccccc3)C/C=C/C[C@H](Cc3ccccc3)C(=O)O[C@@H]12` registered a composite z-score of 0.266.

For the compound `O=C1NC(=O)C2C1C=CC(C(O)c1cccc(O)c1)N2Nc1ccc(Cl)cc1Cl` (configuration not stated), the composite z-score came out at 0.25.

For `Cc1ccc(S[C@]2(C(=O)NCCCN(C)C)CC(=O)N(Cc3ccccc3Cl)[C@@H]2c2ccc(CO)cc2I)cc1`, the composite z-score was -0.679.

Compound `O=c1cccc(-c2ccccc2C(F)(F)F)o1` gave a composite z-score of 0.0563.

For `COCCOC(=O)N1C(=O)[C@@]2(c3cc(C#CCC(C(=O)OC)C(=O)OC)ccc31)[C@H](c1ccc(OCCO)cc1)N1[C@H](c3ccccc3)[C@H](c3ccccc3)OC(=O)[C@H]1[C@@H]2C(=O)N1CCCCCCC1`, the composite z-score was 1.98.

`C[C@H]1NC(=O)C([C@@H](C)OCc2ccccc2)NC(=O)[C@@]23C(=O)N[C@@H](Cc4ccccc4)C2[C@H](C)[C@@]2(C)O[C@H]2C3/C=C/C/C=C\CNC1=O` (some centres not stated) returned a composite z-score of 0.352.

For the compound `COCC(=C=CC[C@@H](O)c1cccc(OCCO)c1)C[C@@H](O)COCc1ccccc1`, the composite z-score stood at 2.28.

For `C=C(CCCC)C(=O)CC[C@H](OC(C)=O)c1ccccc1OCCO`, the composite z-score was -0.447.

`CCC[C@@H]1C=C(C(=O)OCC)[C@H](c2ccccc2)N1S(=O)(=O)c1ccc(C)cc1` returned a composite z-score of 0.373.

`COCCOC(=O)N1C(=O)[C@@]2(c3cc(C#CC4(O)CCCCCC4)ccc31)[C@H](C(=O)N1CCc3cc(OC)c(OC)cc3C1)[C@H]1C(=O)O[C@H](c3ccccc3)[C@H](c3ccccc3)N1[C@@H]2c1ccc(O)cc1` came in with a composite z-score of 0.538.

`Cc1ccc(F)cc1S(=O)(=O)N[C@@H]1CCN(Cc2ccc3c(c2)OCO3)C1` registered a composite z-score of 0.0733.

For `COCCOC(=O)N1C(=O)[C@@]2(c3cc(C#CC4(O)CCCCCC4)ccc31)[C@H](c1ccc(OCCO)cc1)N1[C@H](c3ccccc3)[C@H](c3ccccc3)OC(=O)[C@H]1[C@@H]2C(=O)N1CCCCCCC1`, the composite z-score was 1.12.

With `CC(c1ccccc1)C(O)C1C=CC2C(=O)N(c3ccccc3)C(=O)C2N1Nc1ccc(C#N)cc1` (configuration not stated), the composite z-score amounted to 0.739.

As for `COC(=O)C(CC#Cc1ccc2c(c1)[C@]1(C(=O)N2)[C@H](c2ccc(O)cc2)N2[C@H](c3ccccc3)[C@H](c3ccccc3)OC(=O)[C@H]2[C@@H]1C(=O)N1CCc2cc(OC)c(OC)cc2C1)C(=O)OC`, the composite z-score worked out at 0.48.

Compound `C[N+](C)(C)CCCCCCNC(=O)[C@H]1C[C@H]2C(=O)NCC(=O)N2[C@H]1c1cccc(OCCO)c1` registered a composite z-score of 0.781.

The record behind these values is PubChem BioAssay.
